Our source for the activity, negative = inhibition and Potency values is PubChem BioAssay (NCATS).

Unmarked numbers belong to inactive results. Unless noted, calls come from the whole dose curve; as a rule, active = well fitted curve in either direction with a large enough effect (not every such curve was filed as active); inconclusive = small, poorly fitted or top-dose-only effect, or another doubt; inactive = flat fitted curve, though single readings scatter. Results filed as inconclusive are left out.

Sequence of Glucocorticoid receptor (Homo sapiens) (P04150 whole entry, looked up): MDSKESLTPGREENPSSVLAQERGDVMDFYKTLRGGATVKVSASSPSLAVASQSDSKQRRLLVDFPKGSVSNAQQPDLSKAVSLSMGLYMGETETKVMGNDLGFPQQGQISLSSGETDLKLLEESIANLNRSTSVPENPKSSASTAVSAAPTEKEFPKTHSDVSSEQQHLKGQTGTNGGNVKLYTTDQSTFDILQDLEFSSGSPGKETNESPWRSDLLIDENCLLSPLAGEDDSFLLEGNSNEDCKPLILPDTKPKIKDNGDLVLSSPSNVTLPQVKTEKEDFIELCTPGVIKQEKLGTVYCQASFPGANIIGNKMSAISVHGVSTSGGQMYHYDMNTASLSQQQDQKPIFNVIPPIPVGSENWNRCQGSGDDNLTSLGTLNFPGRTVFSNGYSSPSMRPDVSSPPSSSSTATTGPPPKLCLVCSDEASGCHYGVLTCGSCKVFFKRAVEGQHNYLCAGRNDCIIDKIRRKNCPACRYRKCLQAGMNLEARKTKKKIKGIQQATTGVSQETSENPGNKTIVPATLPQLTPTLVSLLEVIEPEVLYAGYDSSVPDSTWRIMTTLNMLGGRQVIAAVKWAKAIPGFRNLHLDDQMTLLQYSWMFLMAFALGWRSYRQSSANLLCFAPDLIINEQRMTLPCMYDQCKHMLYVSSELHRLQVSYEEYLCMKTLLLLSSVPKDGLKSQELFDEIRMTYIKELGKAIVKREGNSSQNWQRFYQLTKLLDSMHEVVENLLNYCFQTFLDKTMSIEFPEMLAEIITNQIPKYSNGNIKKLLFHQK

Tested on in one test: not listed separately
Description: Stat Signaling Pathway (AID 446).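 Note: ME-180 cervical cancer cells given 40 pM IL-6 alongside compound; SIE-controlled beta-lactamase reporter measured as 460/530 nm FRET emission ratio; % is set by controls: 0 for no effect and ±100 for the full control effect.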 Particulars: ME-180 (cervical carcinoma) SIE beta-lactamase reporter, IL-6 stimulated, 5 h; at 7.69 µM (top of the series) unless noted. In outline:
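ME-180 SIE-bla cells; overnight plating; cpd + IL-6 40 pM, 5 h, 37 C; LiveBLAzer 2.5 h RT; 460/530 nm emission ratio. Normalized to 300 pM IL-6 and 125 nM JAK inhibitor controls.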
In the case of `O=C(O)c1cccc(C(=O)O)c1S(=O)Cc1ccccc1` (stereo not drawn), the activity, negative = inhibition was 6.2%.

For `CC(C)NCC[C@@H](O)c1cc2ccccc2o1`, the activity, negative = inhibition was 9.58%.

For the compound `CCn1c2ccccc2c2nnc(NCCCO)nc21`, the activity, negative = inhibition was 1%.

With `Nc1cccc2cc(S(=O)(=O)Nc3ccc(C(=O)O)cc3)ccc12`, the activity, negative = inhibition was -1.24%.

For `O=C(O)CSc1ncccc1[N+](=O)[O-]`, the activity, negative = inhibition was 1.22%.

Consider `O=C(O)/C=C(/C(=O)O)[C@]12CCN3CC4=CCO[C@@H]5CC(=O)N[C@@H]1[C@H]5[C@H]4C[C@H]32`, for which the activity, negative = inhibition was -7.59%.

Turning to `CCSC[C@@H](N)C(=O)O`, the activity, negative = inhibition was 0.221%.

With `N#CC1(Nc2ccc(-c3ccc(NC4(C#N)CCCC4)cc3)cc2)CCCC1`, the activity, negative = inhibition was 19%.

Consider `C/C(=N/O)[C@@H]1C[C@H](CC(=O)O)C1(C)C`, for which the activity, negative = inhibition is 18.2%.

As to `ClC(Cl)(Cl)C(N1CCN(c2ccccc2)CC1)N1CCN(c2ccccc2)CC1`, the activity, negative = inhibition is -6.12%.

For `O=C(O)CC[C@]1(C(=O)O)CCC(=O)c2ccccc21`, the activity, negative = inhibition is 2.44%.

For the compound `[N-]=[N+]=NC[C@@H]1O[C@@H](n2cnc3c(N)ncnc32)[C@@H]2O[C@@H]21`, the activity, negative = inhibition was -3.75%.

Take `O=C(O)COc1c(Cl)cc(Cl)c2cccnc12`: the activity, negative = inhibition was -0.716%.

Consider `CN(C)c1ccc(C2N([C@H](C#N)c3ccc(N(C)C)cc3)CCCN2[C@@H](C#N)c2ccc(N(C)C)cc2)cc1` (stereo partly drawn), for which the activity, negative = inhibition is 6.93%.

`C#CCOCCCC(=O)O`: the activity, negative = inhibition was 4.1%.

As for `CCC(C)(C)c1ccc(Oc2cccc(C(=O)O)c2)cc1`, the activity, negative = inhibition is -0.214%.

On to `Cc1cc([N+](=O)[O-])c(C)c(Br)c1C`, for which the activity, negative = inhibition was 6.97%.

Consider `CC1=C[N+](=O)c2ccccc2[N+]1=O`, for which the activity, negative = inhibition was 0.919%.

`Nc1ncnc2nc(N3CCN(CCO)CC3)[nH]c12`: the activity, negative = inhibition is -1.25%.

In the case of `C[C@H]1CN(CCO)CCN1c1ccccc1`, the activity, negative = inhibition was 7.5%.

`C(=Nc1cnc2ccccc2c1)c1ccc2ccccc2n1`: the activity, negative = inhibition was -6.04%.

Take `Nc1ncnc2nn([C@H]3O[C@@H](CO)[C@@H](O)[C@H]3O)nc12`: the activity, negative = inhibition was -5.99%.

As to `CCOC(=O)[C@@H](O)Cc1cnc2ccccc2n1`, the activity, negative = inhibition is -5.21%.

In the case of `COc1ccc2c3c([nH]c2c1)[C@H]1C[C@@H]2[C@@H](C[C@@H](O)[C@H](OC)[C@H]2C(=O)O)CN1CC3`, the activity, negative = inhibition was -7.32%.

In the case of `N[C@@H](CSCc1ccc(I)cc1)C(=O)O`, the activity, negative = inhibition is 10.1%.

Consider `Cc1ncc(CN=Cc2ccc(Cl)cc2)c(N)n1`, for which the activity, negative = inhibition is 3.08%.

As to `Nc1nc(-c2ccc3ccccc3c2)cc(-c2cc(-c3ccc4ccccc4c3)nc(N)n2)n1`, the activity, negative = inhibition was 6.54%.

Consider `Nc1ncnc2c1nc(-c1ccccc1)n2[C@H]1O[C@@H](CO)[C@@H](O)[C@H]1O`, for which the activity, negative = inhibition is 1.65%.

`OC[C@@H](O)CNc1ncnc2ccccc12`: the activity, negative = inhibition was 2.66%.

`O=C(NCc1cccnc1)[C@@H]1[C@@H](C(=O)O)[C@H]2CC[C@@H]1O2`: the activity, negative = inhibition was 11.6%.

Take `Nc1nc(-c2ccccc2)c(-c2ccccc2)c(-c2nc(N)nc(-c3ccccc3)c2-c2ccccc2)n1`: the activity, negative = inhibition was 3.19%.

As for `C[C@@]1(CCOCc2ccccc2)NC(=O)NC1=O`, the activity, negative = inhibition is 8.58%.

As for `O=C(O)[C@H]1CC=CC[C@@H]1C(=O)Nc1cccc(O)c1`, the activity, negative = inhibition is 1.44%.

For the compound `Oc1ccc2ccccc2c1C=NCc1c(O)ccc2ccccc12`, the activity, negative = inhibition was -21.2%.

On to `O=C(O)CSc1cc(-c2ccccc2)nc2ccccc12`, for which the activity, negative = inhibition is -6.65%.

`C[C@@H](CSC(=N)N)C(N)=O`: the activity, negative = inhibition was 9.57%.

As to `COc1ccc2[nH]c3cc4c(=O)c5cc(OC)ccc5[nH]c4cc3c(=O)c2c1`, the activity, negative = inhibition was -1.86%.

As for `S=C(S)NCCN1CCNCC1`, the activity, negative = inhibition was -9.45%.

Consider `Cc1cc(C)c2nc3c(c([C@H](O)[C@@H]4CCCCN4)c2c1)CC/C3=C/c1ccc(Cl)cc1`, for which the activity, negative = inhibition was 1.11%.

The next test concerns the target Glucocorticoid receptor (Homo sapiens) (UniProt P04150). Description: GR-GFP Redistribution (AID 450;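 active = compounds whose dose series gives a full or clear partial fitted curve of increased nuclear translocation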; note: potency is the fitted concentration of half-maximal effect). Particulars: U2OS GR-GFP nuclear translocation, laser cytometry, 2 h.
For the compound `O=C(O)c1cccc(C(=O)O)c1S(=O)Cc1ccccc1` (stereo not drawn), the Potency was over 46 µM.

Turning to `CC(C)NCC[C@@H](O)c1cc2ccccc2o1`, the Potency was over 46 µM.

As for `CCn1c2ccccc2c2nnc(NCCCO)nc21`, the Potency was over 46 µM.

Consider `Nc1cccc2cc(S(=O)(=O)Nc3ccc(C(=O)O)cc3)ccc12`, for which the Potency was over 46 µM.

`O=C(O)CSc1ncccc1[N+](=O)[O-]`: the Potency is over 46 µM.

In the case of `O=C(O)/C=C(/C(=O)O)[C@]12CCN3CC4=CCO[C@@H]5CC(=O)N[C@@H]1[C@H]5[C@H]4C[C@H]32`, the Potency is over 46 µM.

For `CCSC[C@@H](N)C(=O)O`, the Potency is over 46 µM.

`N#CC1(Nc2ccc(-c3ccc(NC4(C#N)CCCC4)cc3)cc2)CCCC1`: the Potency was over 46 µM.

With `C/C(=N/O)[C@@H]1C[C@H](CC(=O)O)C1(C)C`, the Potency was over 46 µM.

On to `ClC(Cl)(Cl)C(N1CCN(c2ccccc2)CC1)N1CCN(c2ccccc2)CC1`, for which the Potency is over 46 µM.

Consider `O=C(O)CC[C@]1(C(=O)O)CCC(=O)c2ccccc21`, for which the Potency is over 46 µM.

Turning to `[N-]=[N+]=NC[C@@H]1O[C@@H](n2cnc3c(N)ncnc32)[C@@H]2O[C@@H]21`, the Potency is over 46 µM.

On to `O=C(O)COc1c(Cl)cc(Cl)c2cccnc12`, for which the Potency was over 46 µM.

For `CN(C)c1ccc(C2N([C@H](C#N)c3ccc(N(C)C)cc3)CCCN2[C@@H](C#N)c2ccc(N(C)C)cc2)cc1` (stereo partly drawn), the Potency was over 46 µM.

In the case of `C#CCOCCCC(=O)O`, the Potency is over 46 µM.

On to `CCC(C)(C)c1ccc(Oc2cccc(C(=O)O)c2)cc1`, for which the Potency was over 46 µM.

Turning to `Cc1cc([N+](=O)[O-])c(C)c(Br)c1C`, the Potency was over 46 µM.

As for `CC1=C[N+](=O)c2ccccc2[N+]1=O`, the Potency was over 46 µM.

Turning to `Nc1ncnc2nc(N3CCN(CCO)CC3)[nH]c12`, the Potency is over 46 µM.

As to `C[C@H]1CN(CCO)CCN1c1ccccc1`, the Potency is over 46 µM.

Regarding `C(=Nc1cnc2ccccc2c1)c1ccc2ccccc2n1`, the Potency was over 46 µM.

Turning to `Nc1ncnc2nn([C@H]3O[C@@H](CO)[C@@H](O)[C@H]3O)nc12`, the Potency was over 46 µM.

For the compound `CCOC(=O)[C@@H](O)Cc1cnc2ccccc2n1`, the Potency is over 46 µM.

As to `COc1ccc2c3c([nH]c2c1)[C@H]1C[C@@H]2[C@@H](C[C@@H](O)[C@H](OC)[C@H]2C(=O)O)CN1CC3`, the Potency is over 46 µM.

For `N[C@@H](CSCc1ccc(I)cc1)C(=O)O`, the Potency is over 46 µM.

As to `Cc1ncc(CN=Cc2ccc(Cl)cc2)c(N)n1`, the Potency is over 46 µM.

Turning to `Nc1nc(-c2ccc3ccccc3c2)cc(-c2cc(-c3ccc4ccccc4c3)nc(N)n2)n1`, the Potency is over 46 µM.

As to `Nc1ncnc2c1nc(-c1ccccc1)n2[C@H]1O[C@@H](CO)[C@@H](O)[C@H]1O`, the Potency is over 46 µM.

For the compound `OC[C@@H](O)CNc1ncnc2ccccc12`, the Potency was over 46 µM.

In the case of `O=C(NCc1cccnc1)[C@@H]1[C@@H](C(=O)O)[C@H]2CC[C@@H]1O2`, the Potency was over 46 µM.

Take `Nc1nc(-c2ccccc2)c(-c2ccccc2)c(-c2nc(N)nc(-c3ccccc3)c2-c2ccccc2)n1`: the Potency was over 46 µM.

`C[C@@]1(CCOCc2ccccc2)NC(=O)NC1=O`: the Potency was over 46 µM.

For `O=C(O)[C@H]1CC=CC[C@@H]1C(=O)Nc1cccc(O)c1`, the Potency is over 46 µM.

On to `Oc1ccc2ccccc2c1C=NCc1c(O)ccc2ccccc12`, for which the Potency is over 46 µM.

Take `O=C(O)CSc1cc(-c2ccccc2)nc2ccccc12`: the Potency is over 46 µM.

With `C[C@@H](CSC(=N)N)C(N)=O`, the Potency is over 46 µM.

With `COc1ccc2[nH]c3cc4c(=O)c5cc(OC)ccc5[nH]c4cc3c(=O)c2c1`, the Potency is over 46 µM.

As to `S=C(S)NCCN1CCNCC1`, the Potency was over 46 µM.

Take `Cc1cc(C)c2nc3c(c([C@H](O)[C@@H]4CCCCN4)c2c1)CC/C3=C/c1ccc(Cl)cc1`: the Potency was over 46 µM.
